These results are taken from PubChem BioAssay (EPA / NIEHS).

In test [1] the target is human Phosphodiesterase 5 (PDE5), PDE5A (gene 8654) (UniProt O76074). As to the kind of experiment: NVS_ENZ_hPDE5: NovaScreen (NVS) Enzymatic Assay for human Phosphodiesterase 5 (PDE5) (AID 2283194). In outline: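 Screening began in duplicate at 25 uM, with actives taken into concentration-response. Enzyme activity of recombinant PDE5 toward its substrate was measured at 1 h by fluorescence mobility-shift detection, relative to DMSO controls.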

In test [2] the target is human Phosphodiesterase 10 (PDE10), PDE10A (gene 10846) (UniProt Q9Y233). As to the kind of experiment: NVS_ENZ_hPDE10: NovaScreen (NVS) Enzymatic Assay for human Phosphodiesterase 10 (PDE10) (AID 2283195). In outline:
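Fluorescence readout after mobility-shift separation of substrate and product, 1 h reaction with recombinant human enzyme. Single-concentration duplicates at 25 uM, then concentration-response up to 50 uM for chemicals reaching threshold; DMSO baseline.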

For test [3], the target named is human Phosphoinositide 3-kinase alpha (PI3Ka), PIK3CA (gene 5290) (UniProt P42336). As to the kind of experiment: NVS_ENZ_hPI3Ka: NovaScreen (NVS) Enzymatic Assay for human Phosphoinositide 3-kinase alpha (PI3Ka) (AID 2283196). In outline: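 Duplicate single-point screen (25 uM), then singleton dose-response (max 50 uM) for compounds meeting the threshold. Cell-free kinase reaction, 1 h; fluorescent mobility-shift readout.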
Chain of human Phosphoinositide 3-kinase alpha (PI3Ka), PIK3CA (gene 5290) (P42336 whole entry, looked up): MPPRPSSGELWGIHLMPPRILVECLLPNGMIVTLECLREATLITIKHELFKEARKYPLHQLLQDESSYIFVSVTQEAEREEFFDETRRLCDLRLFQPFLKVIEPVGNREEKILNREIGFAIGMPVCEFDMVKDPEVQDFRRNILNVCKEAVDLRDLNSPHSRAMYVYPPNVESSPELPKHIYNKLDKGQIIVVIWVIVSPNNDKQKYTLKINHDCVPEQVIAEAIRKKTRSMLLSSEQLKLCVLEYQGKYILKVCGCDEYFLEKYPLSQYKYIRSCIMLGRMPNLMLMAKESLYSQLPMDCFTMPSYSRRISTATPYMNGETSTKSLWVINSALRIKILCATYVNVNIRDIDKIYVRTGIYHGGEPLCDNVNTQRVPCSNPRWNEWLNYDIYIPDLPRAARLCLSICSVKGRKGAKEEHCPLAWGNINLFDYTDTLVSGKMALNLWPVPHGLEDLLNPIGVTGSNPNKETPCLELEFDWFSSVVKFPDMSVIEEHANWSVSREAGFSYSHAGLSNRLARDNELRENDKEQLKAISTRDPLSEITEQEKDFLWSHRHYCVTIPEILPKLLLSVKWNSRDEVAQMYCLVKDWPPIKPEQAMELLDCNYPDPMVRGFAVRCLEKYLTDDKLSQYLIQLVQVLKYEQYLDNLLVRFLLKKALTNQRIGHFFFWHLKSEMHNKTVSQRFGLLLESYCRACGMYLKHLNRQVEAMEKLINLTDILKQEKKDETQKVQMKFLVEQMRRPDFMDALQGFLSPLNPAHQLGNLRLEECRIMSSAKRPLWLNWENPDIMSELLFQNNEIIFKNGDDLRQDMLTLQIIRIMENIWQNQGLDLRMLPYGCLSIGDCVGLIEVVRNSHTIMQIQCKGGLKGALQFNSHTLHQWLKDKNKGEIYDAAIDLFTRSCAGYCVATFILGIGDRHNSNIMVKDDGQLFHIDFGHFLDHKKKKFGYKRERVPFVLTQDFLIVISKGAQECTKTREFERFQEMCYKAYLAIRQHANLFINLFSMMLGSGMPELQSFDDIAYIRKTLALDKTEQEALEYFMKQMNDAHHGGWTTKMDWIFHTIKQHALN

The target of test [4] is Serine/threonine-protein phosphatase PP1-alpha catalytic subunit (Homo sapiens) (UniProt P62136). As to the kind of experiment: NVS_ENZ_hPPP1CA: NovaScreen (NVS) Enzymatic Assay for human Protein Phosphatase 1 Aatalytic subunit Alpha (PPP1CA) (AID 2283200). In short, it runs like this: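 Chemicals were first screened in duplicate at 25 uM, and those passing threshold (e.g. 30% inhibition) were run as concentration series to 50 uM. Cell-free recombinant protein, 1.33 h read, fluorescent substrate/product mobility-shift detection, normalised to DMSO.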
Chain of Serine/threonine-protein phosphatase PP1-alpha catalytic subunit (Homo sapiens) (P62136 whole entry, looked up): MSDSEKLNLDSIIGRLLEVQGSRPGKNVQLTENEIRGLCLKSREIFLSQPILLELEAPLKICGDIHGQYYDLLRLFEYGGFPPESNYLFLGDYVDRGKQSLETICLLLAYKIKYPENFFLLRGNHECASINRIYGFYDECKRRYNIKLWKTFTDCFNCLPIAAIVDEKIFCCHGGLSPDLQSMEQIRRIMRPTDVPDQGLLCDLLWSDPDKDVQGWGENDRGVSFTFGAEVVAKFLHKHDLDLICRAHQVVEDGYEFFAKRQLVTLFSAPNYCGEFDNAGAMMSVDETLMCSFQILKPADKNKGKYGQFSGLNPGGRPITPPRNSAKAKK

Test [5] addresses human Protein Tyrosine Phosphatase Non-receptor Type 6 (PTPN6), PTPN6 (gene 5777) (UniProt P29350). As to the kind of experiment: NVS_ENZ_hPTPN6: NovaScreen (NVS) Enzymatic Assay for human Protein Tyrosine Phosphatase Non-receptor Type 6 (PTPN6) (AID 2283210). In short, it runs like this:
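Recombinant human PTPN6 from SF9 cells, enzyme activity followed by fluorescence after mobility-shift separation of substrate and product at 1.33 h. Chemicals first tested at a single 25 uM in duplicate, then confirmed across concentration series; loss of signal relative to DMSO.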

Test [6] concerns the target human Phosphatase and Tensin Homolog (PTEN), PTEN (gene 5728) (UniProt P60484). As to the kind of experiment: NVS_ENZ_hPTEN: NovaScreen (NVS) Enzymatic Assay for human Phosphatase and Tensin Homolog (PTEN) (AID 2283203). In outline: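 Loss of fluorescent product signal after mobility-shift separation reports PTEN activity, recombinant human enzyme, 1 h after compound addition. Single 25 uM duplicate screen, then concentration-response on actives; DMSO baseline.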

The target of test [7] is human Protein Phosphatase, Mg2+/Mn2+ Dependent 1A (PPM1A), PPM1A (gene 5494) (UniProt P35813). As to the kind of experiment: NVS_ENZ_hPPM1A: NovaScreen (NVS) Enzymatic Assay for human Protein Phosphatase, Mg2+/Mn2+ Dependent 1A (PPM1A) (AID 2283198). In short, it runs like this: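 Primary screen in duplicate at 25 uM, with actives then titrated to a maximum of 50 uM. Recombinant PPM1A dephosphorylation of fluorescent substrate measured at 1 h, with substrate and product separated by mobility shift; inhibition fitted against DMSO.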
Chain of human Protein Phosphatase, Mg2+/Mn2+ Dependent 1A (PPM1A), PPM1A (gene 5494) (P35813 whole entry, looked up): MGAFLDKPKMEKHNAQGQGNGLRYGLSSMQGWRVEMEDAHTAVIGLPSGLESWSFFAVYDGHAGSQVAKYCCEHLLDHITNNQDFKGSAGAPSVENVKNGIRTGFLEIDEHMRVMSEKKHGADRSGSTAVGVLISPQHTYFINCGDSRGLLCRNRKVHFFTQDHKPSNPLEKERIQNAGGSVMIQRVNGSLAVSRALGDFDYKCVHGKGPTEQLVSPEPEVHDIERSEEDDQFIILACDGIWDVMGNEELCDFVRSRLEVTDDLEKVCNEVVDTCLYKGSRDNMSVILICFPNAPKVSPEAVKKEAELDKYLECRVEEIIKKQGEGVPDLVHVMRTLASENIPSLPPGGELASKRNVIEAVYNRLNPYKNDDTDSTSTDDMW

Test [8] deals with human Rho Associated Coiled-coil Containing Protein Kinase 1 (ROCK1), ROCK1 (gene 6093) (UniProt Q13464). As to the kind of experiment: NVS_ENZ_hROCK1: NovaScreen (NVS) Enzymatic Assay for human Rho Associated Coiled-coil Containing Protein Kinase 1 (ROCK1) (AID 2283214). In short, it runs like this:
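Compounds first run in duplicate at 25 uM against recombinant human ROCK1, then followed in concentration series. Kinase activity was read 1 h post-dosing by fluorescence with mobility-shift separation, as signal loss relative to DMSO.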

The target in test [9] is human Sirtuin 1 (SIRT1), SIRT1 (gene 23411) (UniProt Q96EB6). As to the kind of experiment: NVS_ENZ_hSIRT1: NovaScreen (NVS) Enzymatic Assay for human Sirtuin 1 (SIRT1) (AID 2283219). In outline: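 Cell-free recombinant SIRT1 with a fluorescent substrate; substrate and product separated by electrophoretic mobility shift and read by fluorescence intensity, 1 h after dosing. Primary screen at 25 uM in duplicate; hits re-run in concentration-response up to 50 uM, relative to DMSO.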

In a further test the target is PPP2CA (gene 5515) (UniProt P67775). As to the kind of experiment: NVS_ENZ_hPPP2CA: NovaScreen (NVS) Enzymatic Assay for human Protein Phosphatase 2 Aatalytic subunit Alpha (PPP2CA) (AID 2283199). In short, it runs like this: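 Cell-free phosphatase activity: fluorescent substrate turnover by recombinant human enzyme, resolved by mobility shift at 1.33 h. Compounds passing the 25 uM duplicate primary screen were rerun in singleton series with a 50 uM top concentration.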
Chain of PPP2CA (gene 5515) (P67775 whole entry, looked up): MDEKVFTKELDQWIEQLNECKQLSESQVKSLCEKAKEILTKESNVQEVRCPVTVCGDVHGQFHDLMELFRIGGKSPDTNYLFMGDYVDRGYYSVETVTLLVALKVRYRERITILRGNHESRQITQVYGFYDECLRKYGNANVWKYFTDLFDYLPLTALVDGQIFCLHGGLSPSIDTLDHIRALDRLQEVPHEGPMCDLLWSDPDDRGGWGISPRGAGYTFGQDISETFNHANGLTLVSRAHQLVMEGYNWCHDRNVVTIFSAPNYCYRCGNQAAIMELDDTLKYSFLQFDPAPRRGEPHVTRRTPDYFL

Test [10] concerns the target Tyrosine-protein phosphatase non-receptor type 11 (Homo sapiens) (UniProt Q06124). As to the kind of experiment: NVS_ENZ_hPTPN11: NovaScreen (NVS) Enzymatic Assay for human Protein Tyrosine Phosphatase Non-receptor Type 11 (PTPN11) (AID 2283202). In outline:
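Compounds first tested in duplicate at 25 uM; those reaching ~30% inhibition rerun in singleton concentration-response, top 50 uM. Phosphatase activity measured after 0.5 h by fluorescence with mobility-shift separation, relative to DMSO.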

Test [11] deals with Tyrosine-protein phosphatase non-receptor type 12 (Homo sapiens) (UniProt Q05209). As to the kind of experiment: NVS_ENZ_hPTPN12: NovaScreen (NVS) Enzymatic Assay for human Protein Tyrosine Phosphatase Non-receptor Type 12 (PTPN12) (AID 2283204). In outline: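 Single-concentration duplicates (25 uM) preceded singleton concentration-response up to 50 uM for chemicals passing threshold. Cell-free recombinant PTPN12 activity was read 1.33 h after dosing via fluorescence after mobility-shift separation; loss of signal versus DMSO.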
Chain of Tyrosine-protein phosphatase non-receptor type 12 (Homo sapiens) (Q05209 whole entry, looked up): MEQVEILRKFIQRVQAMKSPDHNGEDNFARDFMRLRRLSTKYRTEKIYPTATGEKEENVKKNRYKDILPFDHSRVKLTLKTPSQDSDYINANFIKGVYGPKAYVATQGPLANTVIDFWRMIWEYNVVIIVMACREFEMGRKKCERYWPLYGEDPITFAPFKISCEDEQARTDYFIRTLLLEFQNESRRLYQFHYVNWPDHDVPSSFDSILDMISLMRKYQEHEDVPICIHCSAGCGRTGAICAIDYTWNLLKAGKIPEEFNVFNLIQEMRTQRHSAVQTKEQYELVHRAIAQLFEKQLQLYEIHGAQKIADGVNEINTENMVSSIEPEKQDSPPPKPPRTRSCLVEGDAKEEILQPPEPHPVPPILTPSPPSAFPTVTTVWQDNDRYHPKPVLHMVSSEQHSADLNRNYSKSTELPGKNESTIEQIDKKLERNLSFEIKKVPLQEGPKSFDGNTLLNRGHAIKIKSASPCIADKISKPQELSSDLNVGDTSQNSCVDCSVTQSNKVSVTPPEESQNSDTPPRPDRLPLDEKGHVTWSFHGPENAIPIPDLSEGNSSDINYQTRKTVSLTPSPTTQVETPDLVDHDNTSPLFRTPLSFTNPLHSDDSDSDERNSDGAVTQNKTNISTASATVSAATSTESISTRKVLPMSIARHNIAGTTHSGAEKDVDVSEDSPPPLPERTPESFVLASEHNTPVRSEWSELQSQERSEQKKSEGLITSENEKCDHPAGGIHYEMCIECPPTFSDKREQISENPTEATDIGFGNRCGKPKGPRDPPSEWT

The target of test [12] is human Protein Tyrosine Phosphatase Non-receptor Type 1 (PTPN1), PTPN1 (gene 5770) (UniProt P18031). As to the kind of experiment: NVS_ENZ_hPTPN1: NovaScreen (NVS) Enzymatic Assay for human Protein Tyrosine Phosphatase Non-receptor Type 1 (PTPN1) (AID 2283201). In short, it runs like this: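 Chemicals were first tested in duplicate at 25 uM, and those passing threshold went on to singleton concentration series topping at 50 uM. Recombinant enzyme, specific substrate, product separated by mobility shift, fluorescence read at 1.33 h; activity loss relative to DMSO.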

Test [13] deals with human Tropomyosin Receptor Kinase A (TRKA), NTRK1 (gene 4914) (UniProt P04629). As to the kind of experiment: NVS_ENZ_hTrkA: NovaScreen (NVS) Enzymatic Assay for human Tropomyosin Receptor Kinase A (TRKA) (AID 2283224). In outline: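 Compounds were screened at 25 uM in duplicate, then concentration series to a 50 uM top for those meeting threshold (e.g. 30% inhibition). Enzyme was recombinant human TrkA, incubated 1 h. Product formation was quantified by fluorescence after mobility-shift separation.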

Test [14] deals with human Sirtuin 2 (SIRT2), SIRT2 (gene 22933) (UniProt Q8IXJ6). As to the kind of experiment: NVS_ENZ_hSIRT2: NovaScreen (NVS) Enzymatic Assay for human Sirtuin 2 (SIRT2) (AID 2283217). In outline: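 Single-point duplicate screen at 25 uM, then concentration-response (max 50 uM) for chemicals passing threshold. Enzyme activity of recombinant human SIRT2 measured after 1 hr by fluorescence with mobility-shift separation of product; DMSO baseline.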

The target in test [15] is human Sirtuin 3 (SIRT3), SIRT3 (gene 23410) (UniProt Q9NTG7). As to the kind of experiment: NVS_ENZ_hSIRT3: NovaScreen (NVS) Enzymatic Assay for human Sirtuin 3 (SIRT3) (AID 2283222). In outline:
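Cell-free enzyme assay with recombinant protein and fluorescent substrate, product separated by electrophoretic mobility shift; read 1 hour after dosing. Screened in duplicate at 25 uM, then singleton concentration-response up to 50 uM; loss of signal versus DMSO.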

Test [16] deals with Tyrosine-protein phosphatase non-receptor type 13 (Homo sapiens) (UniProt Q12923). As to the kind of experiment: NVS_ENZ_hPTPN13: NovaScreen (NVS) Enzymatic Assay for human Protein Tyrosine Phosphatase Non-receptor Type 13 (PTPN13) (AID 2283205). In outline: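 Screened first at a single 25 uM in duplicate; compounds passing the threshold (e.g. 30% inhibition) were rerun in concentration series, top 50 uM. Recombinant enzyme, fluorescent substrate, mobility-shift separation, 0.5 h read. Data fitted as inhibition relative to DMSO.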

Test [17] concerns the target human Raf-1 Proto-Oncogene, serine/threonine Kinase (RAF1), RAF1 (gene 5894) (UniProt P04049). As to the kind of experiment: NVS_ENZ_hRAF1: NovaScreen (NVS) Enzymatic Assay for human Raf-1 Proto-Oncogene, serine/threonine Kinase (RAF1) (AID 2283216). In short, it runs like this: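 Single-point screening at 25 uM (duplicate), followed by singleton concentration-response to 50 uM maximum for chemicals exceeding threshold. Enzyme activity from fluorescent substrate-product mobility-shift separation after 1 h, relative to DMSO.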

Records with an inconclusive call do not appear. Active and inactive are the calls of the source. Rule for the calls: active = hit-call score of the fitted dose curve at least 0.9, where 1 is the maximum; inconclusive = response in the unintended direction; inactive = score below 0.9.

Chain of human Phosphodiesterase 10 (PDE10), PDE10A (gene 10846) (Q9Y233 whole entry, looked up): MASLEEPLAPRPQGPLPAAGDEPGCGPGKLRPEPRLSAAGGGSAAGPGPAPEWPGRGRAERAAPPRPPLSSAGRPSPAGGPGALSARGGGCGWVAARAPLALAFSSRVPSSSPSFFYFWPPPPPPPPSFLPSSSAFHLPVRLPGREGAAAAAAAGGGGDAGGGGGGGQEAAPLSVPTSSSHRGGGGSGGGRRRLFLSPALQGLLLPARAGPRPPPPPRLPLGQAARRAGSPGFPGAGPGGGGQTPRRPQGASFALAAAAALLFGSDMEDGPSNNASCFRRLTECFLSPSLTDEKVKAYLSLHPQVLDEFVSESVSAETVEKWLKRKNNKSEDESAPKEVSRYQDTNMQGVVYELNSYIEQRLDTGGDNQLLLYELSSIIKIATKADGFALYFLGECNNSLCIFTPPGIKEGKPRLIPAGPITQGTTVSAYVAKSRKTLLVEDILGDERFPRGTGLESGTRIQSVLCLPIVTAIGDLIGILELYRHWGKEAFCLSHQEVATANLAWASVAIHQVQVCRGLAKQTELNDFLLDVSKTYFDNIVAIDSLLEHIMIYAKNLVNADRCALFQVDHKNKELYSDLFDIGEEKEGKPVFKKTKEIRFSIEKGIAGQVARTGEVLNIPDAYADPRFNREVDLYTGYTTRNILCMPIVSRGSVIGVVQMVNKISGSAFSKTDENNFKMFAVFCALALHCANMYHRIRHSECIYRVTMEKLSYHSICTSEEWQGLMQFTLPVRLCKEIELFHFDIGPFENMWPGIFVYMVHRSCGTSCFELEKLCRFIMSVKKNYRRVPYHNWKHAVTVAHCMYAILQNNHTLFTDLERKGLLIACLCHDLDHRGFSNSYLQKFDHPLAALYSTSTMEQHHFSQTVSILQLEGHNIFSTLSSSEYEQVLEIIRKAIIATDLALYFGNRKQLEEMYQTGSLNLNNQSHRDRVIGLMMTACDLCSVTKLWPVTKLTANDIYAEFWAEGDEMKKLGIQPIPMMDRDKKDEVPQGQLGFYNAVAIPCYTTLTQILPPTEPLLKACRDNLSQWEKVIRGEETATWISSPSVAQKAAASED
Chain of Tyrosine-protein phosphatase non-receptor type 11 (Homo sapiens) (Q06124 whole entry, looked up): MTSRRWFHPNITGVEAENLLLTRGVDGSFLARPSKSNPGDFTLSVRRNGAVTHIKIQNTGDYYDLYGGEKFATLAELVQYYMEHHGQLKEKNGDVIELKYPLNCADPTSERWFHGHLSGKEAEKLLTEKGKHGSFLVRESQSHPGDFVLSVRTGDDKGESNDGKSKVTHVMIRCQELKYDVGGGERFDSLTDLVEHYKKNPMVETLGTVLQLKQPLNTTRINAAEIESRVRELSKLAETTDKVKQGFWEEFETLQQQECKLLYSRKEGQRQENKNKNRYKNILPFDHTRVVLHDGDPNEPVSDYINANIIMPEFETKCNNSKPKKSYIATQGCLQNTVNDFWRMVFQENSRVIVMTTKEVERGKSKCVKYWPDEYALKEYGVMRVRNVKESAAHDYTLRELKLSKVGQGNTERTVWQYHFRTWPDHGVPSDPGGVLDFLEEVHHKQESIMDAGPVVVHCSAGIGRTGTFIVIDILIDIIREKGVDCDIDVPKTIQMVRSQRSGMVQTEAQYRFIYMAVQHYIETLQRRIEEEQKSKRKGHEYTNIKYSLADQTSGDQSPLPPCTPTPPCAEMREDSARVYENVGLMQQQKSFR
Chain of human Phosphatase and Tensin Homolog (PTEN), PTEN (gene 5728) (P60484 whole entry, looked up): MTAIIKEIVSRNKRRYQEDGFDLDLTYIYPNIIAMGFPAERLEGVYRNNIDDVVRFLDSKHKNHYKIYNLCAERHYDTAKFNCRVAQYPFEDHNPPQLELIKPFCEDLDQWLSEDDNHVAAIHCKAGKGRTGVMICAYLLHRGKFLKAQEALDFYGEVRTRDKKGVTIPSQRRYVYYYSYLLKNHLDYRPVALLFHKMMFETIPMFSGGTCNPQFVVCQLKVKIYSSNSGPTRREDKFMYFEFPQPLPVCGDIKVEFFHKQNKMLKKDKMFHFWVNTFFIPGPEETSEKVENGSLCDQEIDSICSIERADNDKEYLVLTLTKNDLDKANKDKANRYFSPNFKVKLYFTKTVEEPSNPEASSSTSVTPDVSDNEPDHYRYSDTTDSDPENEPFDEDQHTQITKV

On to `Nc1cc2c3c(c1)C(c1ccccc1)=N[C@@H](NC(=O)c1cccnc1)C(=O)N3CC2`, for which the half-maximal activity concentration (AC50) in [1] is 17.9 µM (active).

For `Cc1ccc2c(c1N)C(=O)c1ccccc1C2=O`, the AC50 in test [2] is 5.53 µM (active). Besides, the compound was classed as inactive in test [3].

Consider `CCOC(=O)c1ccccc1C(=O)OCC`, for which, in [4], the result was inactive.

Turning to `[N-]=[N+]=[N-]`, the call in test [1] and in test [5] was inactive.

For the compound `ClC(Cl)=C(c1ccc(Cl)cc1)c1ccccc1Cl`, the compound was called inactive in [6].

Turning to `CCOc1ccc(C(C)(C)COCc2cccc(Oc3ccccc3)c2)cc1`, the outcome in test [7], in [8] and in test [9] was inactive.

With `CCCCN(CCCC)N=O`, the outcome in [3] was inactive.

Regarding `Nc1ccc([N+](=O)[O-])cc1Cl`, the AC50 in test [6] is 2.67 µM (active).

As for `ClC(Cl)(Cl)c1ccccc1`, in the test with PPP2CA (gene 5515), the compound was called inactive.

With `CC(Cl)CN(C)C` (stereo not drawn), the call in test [2] and in [6] was inactive.

`O=[N+]([O-])c1cc(Cl)ccc1Cl`: the outcome in [2] and in [6] was inactive.

As to `O=c1ssc(Cl)c1Cl`, the outcome in test [10], in test [6] and in test [11] was inactive.

With `N#C/C=C/c1ccccc1`, the result in test [2] was inactive.

In the case of `CC1(C)CN=C(NN=C(/C=C/c2ccc(C(F)(F)F)cc2)/C=C/c2ccc(C(F)(F)F)cc2)NC1`, the AC50 in test [3] was 14.1 µM (active); in test [10], 13.4 µM (active).

On to `O=C(O)C(Cl)Cl`, for which the result in [7] and in [11] was inactive.

For the compound `Cc1cc(C)c(C(=O)P(=O)(c2ccccc2)c2ccccc2)c(C)c1`, the AC50 in test [2] is 0.687 µM (active).

`ClC1=C(Cl)C2(Cl)C3C(Cl)C(Cl)CC3C1(Cl)C2(Cl)Cl` (stereo not drawn): the call in [3], in test [12], in [11] and in test [13] was inactive.

As for `CC(C)(C)c1ccc(O)cc1`, in test [4], the outcome was inactive.

On to `CSC(C)(C)C=NO`, for which the compound was classed as inactive in test [3], in [14], in [9] and in test [15].

As to `CC(C)(C)OOC(C)(C)C`, the call (with PPP2CA (gene 5515); in [4]; in [10]; in test [6]; in test [11]; in test [16]) was inactive. In addition, the call in test [5] and in test [17] was inactive.

Turning to `O=P1(N(CCCl)CCCl)NCCCO1` (stereo not drawn), in [11], the result was inactive.

In the case of `c1ccc(OP(Oc2ccccc2)Oc2ccccc2)cc1`, in [16], the compound was classed as inactive.

With `O=P(Oc1ccccc1)(Oc1ccccc1)Oc1ccccc1`, in test [8], the result was inactive.

As for `Cc1ccc([N+](=O)[O-])cc1C`, the result in [8] was inactive.

Regarding `O=[N+]([O-])c1ccccc1`, the outcome in [13] was inactive.
